Source: PubChem BioAssay (NCATS)
The list shows a part of the results. Results filed as inconclusive are left out. The source made the active and inactive calls. Rule for the calls: active = clear falling dose curves in both reporters; inconclusive = both reporters move, but less clearly or upward; inactive = either reporter flat; the % is the FLuc reporter signal.
Potency is the fitted concentration of half-maximal effect.

Test: Cell-based coincidence reporter assay to measure PMP22 gene transcription in S16 Pmp22-F2sN cells - Confirmatory screen (AID 1508646)
Details: S16 Schwann cells Pmp22-F2sN, dual luciferase, 24 h; series mostly up to 57.5 µM
From the text: Assay Provider: Jim Inglese Ph.D. National Center for Advancing Translational Science, National Institutes of Health, Rockville, MD CMT is a heterogeneous group of neurological disorders that affect approximately 1 in 2,500 people. In particular, the most common form of CMT, CMT1A is genetically linked to the duplication of the PMP22 gene which leads to Schwann cell overexpression, thus manifesting itself as a typical case of dose-sensitive diseases. To identify small molecule compounds that can mediate the expression of PMP22 we developed a phenotypic assay screening strategy by utilizing genome editing techniques to construct Schwann cell lines containing novel reporter technology to monitor the transcriptional or translational regulation of PMP22. For high sensitivity we use a bioluminescent reporter system embedded in the 3' UTR of the PMP22 gene (S16(c9) Pmp22-F2sN) to identify compounds that inhibit gene expression. […] We can further discriminate the effect of all transcriptionally active molecules on PMP22 translation or stability with an assay that incorporates a short NLuc peptide (HiBiT) at the C-terminus of expressed PMP22 (S16(f8) PMP22-HiBiT) allowing alpha complementation and luminescence detection of membrane-associated PMP22 protein. These assays were screened against the NCATS Sytravon Library Collection. Miniaturization of these assays to 1536-well plate format for quantitative high throughput screening (qHTS) yielded rich data sets immediately from the qHTS assay (S16(c9) Pmp22-F2sN), when compared with data from a cell viability assay (Cell TiterGlo) to identify compounds that decreased the output signals through cellular toxicity to streamline the selection process of actives for subsequent characterization using the HiBiT assay (S16(f8) PMP22-HiBiT).
Cell-based coincidence reporter assay to measure PMP22 gene transcription in S16 Pmp22-F2sN cells PROTOCOL TABLE (format as described by Inglese J, Shamu CE and Guy RK. 2007) SEQUENCE No. (e.g., 1, 2, 3, etc.); PARAMETER (e.g., Cells, Incubation, Reagent, etc.); VALUE and DESCRIPTION. 1. Cells. Add 500-1,000 cells in 4 uL in growth media (DMEM High Glucose, No Phenol Red media + 10% heat-inactivated FBS + 1% Pen/Strep supplemented media) per well into Greiner 1536-well white/solid bottom high base, TC-treated plates. 2. Compounds. Library compounds and controls added at 23nL per well, transferred by Pin Tool. 3. Incubation. Incubate plates at 37C, 5% CO2, 95% RH for 24 h. 4. Reagent. Add 3.5uL Nano-Glo Dual-Luciferase Reporter Assay System reagent 1: Lysis and FLuc reagent per well of Greiner 1536-well plates. 5. Incubation. Incubate plates at room temperature for 10 min., protect from light. 6. Detector. FLuc luminescence measured using CCD-based camera (Viewlux). 7. Reagent. Add 3.5uL Nano-Glo Dual-Luciferase Reporter Assay System reagent 2: Stop&Glo reagent per well of Greiner 1536-well plates. 8. Incubation. Incubate plates at room temperature for 10 min., protect from light. 9. Detector. NLuc luminescence measured using CCD-based camera (Viewlux). NOTES (numbers refer to Sequence numbers above; values are from representative experiments) 6. Luminescence Read #1 (FLuc): Clear filter; Exposure = 10 sec, Gain = High, Speed = Slow, Binning = 2X 9. Luminescence Read #2 (NLuc): Clear filter; Exposure = 1 sec, Gain = High, Speed = Slow, Binning = 2X REFERENCES: 1. Inglese J, Shamu CE and Guy RK, Reporting data from high throughput screening of small molecule libraries, Nature Chemical Biology, 2007, 3(8): 438-441. doi.org/10.1038/nchembio0807-438 2. Yasgar A, Shinn P, Jadhav A, Auld DS, Michael S, Zheng W, Austin CP, Inglese J and Simeonov A, Compound Management for Quantitative High-Throughput Screening. J. Assoc. Lab. Auto., 2008, 13: 79-89. doi: 10.1016/j.jala.2007.12.004
For `Cc1ccccc1CNC(=O)CSc1nnc(C)c2c(C)n(-c3ccccc3)nc12`, the Potency was 16.3 µM (active).
For `Cc1cc(OCC(=O)NCC2(N(C)C)CCCCC2)cc(C)c1Cl`, the Potency was “inactive”.
With `Cc1cc(F)ccc1NS(=O)(=O)c1ccc(-n2cccn2)cc1` the Potency was “inactive”.
For `O=C(CCS(=O)(=O)c1ccccc1)N(Cc1cccnc1)c1nc2c(F)cccc2s1`, the Potency was 12.3 µM (active).
In the case of `O=C(c1ccc2c(c1)N(Cc1ccc(F)cc1)C(=O)c1ccccc1S2(=O)=O)N1CCN(c2ccccn2)CC1`, the Potency was “inactive”.
With `CCc1ccc(NC(=O)CN2CCSc3ccc(S(=O)(=O)N4CCCC4)cc32)cc1` the Potency was “inactive”.
In the case of `CCCS(=O)(=O)c1ncc(Cl)c(C(=O)Nc2scc(-c3ccccc3)c2C(=O)OCC)n1`, the Potency was 10.4 µM (active).
In the case of `COc1ccccc1-c1cc(C(F)(F)F)nc(S(=O)(=O)CCCC(=O)Nc2ccc(F)cc2F)n1`, the Potency was 15.3 µM (active).
In the case of `Cc1ccc(NC(=O)c2nc(S(=O)(=O)Cc3cccc(C)c3)ncc2Cl)cc1`, the Potency was 13.1 µM (active).
In the case of `COc1cccc(NC(=O)CSC2=Nc3ccccc3C3=NC(CC(=O)NC4CCCCC4)C(=O)N23)c1` (stereo unspecified), the Potency was “inactive”.
For `COc1ccccc1Nc1c2c(nc3ccc(NC(=O)/C=C/c4cc(OC)c(OC)c(OC)c4)cc13)CCCC2`, the Potency was 12.2 µM (active).
In the case of `CCOc1ccc(NC(=O)c2c(NC(=O)Cc3ccccc3)sc3c2CCC(C)C3)cc1` (stereo unspecified), the Potency was 16.5 µM (active).
With `Cc1sc(C2C(C#N)=C(N)N(c3cccc(Cl)c3)C3=C2C(=O)CCC3)cc1CN1CCOCC1` (stereo unspecified) the Potency was “inactive”.
For `Cc1ccc(CCNC(=O)C2CCN(c3nnc(-n4cccc4CNc4ccc(C)cc4)s3)CC2)cc1`, the Potency was 15.1 µM (active).
In the case of `CCOC(=O)C1CCN(C(=O)CSc2c3c(nc4ccc(Cl)cc24)CCCC3)CC1`, the Potency was 17.3 µM (active).
In the case of `CCCCOc1ccc(CN2C(=O)C(=O)c3cc(Br)cc(C)c32)cc1OC`, the Potency was 10.9 µM (active).
